# PubChem BioAssay (NCATS)
# Values joined by “and” are separate entries in the source; they are usually repeats but may differ in a detail not shown here. Identical values can stand only once. Results filed as inconclusive are left out. A number with no mark means an inactive call. Active and inactive are the calls of the source. Calls come from the whole dose curve; as a rule, active = well fitted inhibition curve with a large enough effect; inconclusive = small, poorly fitted or top-dose-only effect; inactive = flat fitted curve, though single readings scatter.
# Experiment: Primary qHTS for inhibitors of nuclear receptor binding SET domain protein 2 (NSD2) in an isogenic RCH-ACV NSD2 p.E1099K mutant (9B) (AID 1645876); note: nearly all actives have a fitted effect of over 70% in size
# Details: RCH-ACV (leukaemia line) NSD2 E1099K (9B) viability, CellTiter-Glo, 72 h; series mostly up to 44.9 µM; activity change, negative = viability loss: at the top concentration
# % is set by controls: 0 for no effect and ±100 for the full control effect; potency is the fitted concentration of half-maximal effect.
SMILES,Potency,"activity change, negative = viability loss",outcome
c1cc(-c2cnn3cc(-c4ccc(N5CCNCC5)cc4)cnc23)c2cccnc2c1,5.25 µM (active),,
C/C=C(/C)C(=O)O[C@H]1[C@H](OC(=O)/C(C)=C\C)[C@@]23C(CC1(C)C)[C@]1(CCC4[C@@]5(C)CC[C@H](O[C@@H]6O[C@H](C(=O)O)[C@@H](O)[C@H](O[C@@H]7O[C@H](CO)[C@H](O)[C@H](O)[C@H]7O[C@@H]7O[C@@H](C)[C@H](O)[C@@H](O)[C@H]7O[C@@H]7OC[C@@H](O)[C@H](O)[C@H]7O)[C@H]6O[C@@H]6O[C@H](CO)[C@H](O)[C@H](O)[C@H]6O)C(C)(C)C5CC[C@@]4(C)[C@]1(C)C[C@H]2O)O[C@H]3O (stereo partly drawn),1.22 µM (active),,
CC1CCC/C=C/C(=O)c2c(O)cc(O)cc2CC(=O)O1 (stereo not drawn),2.9 µM (active),,
COc1ccc([C@H]2OC[C@H]3O[C@@H](O[C@H]4[C@@H]2NC[C@@H]4O)[C@H](O)[C@H]3O)cc1,0.8 µM (active),,
CC(=O)CC(=O)Nc1ccc(Cl)c(C(F)(F)F)c1,20.5 µM (active),,
CC(C)C[C@@H]1NC(=O)[C@@H](Cc2ccccc2)NC(=O)C(CCCCCC(=O)C2CO2)NC(=O)[C@@H]2CCCCN2C1=O (stereo partly drawn),0.0709 µM (active),,
CC(=O)O[C@H]1CC2C(COC(=O)CC(C)C)=CO[C@@H](OC(=O)CC(C)C)C2[C@]12CO2 (stereo partly drawn),7.96 µM (active),,
C=C1/C(=C/C=C2\CCC[C@]3(C)[C@@H]([C@H](C)CC[C@@H](O)C(C)(C)O)CC[C@@H]23)C[C@@H](O)C[C@@H]1O,18.3 µM (active),,
C=C1[C@@H](OC(C)=O)CC[C@@]2(C)[C@@H](OC(C)=O)[C@H](OC(C)=O)C3=C(C)C[C@H](OC(=O)C(C)CC)[C@@H]([C@@H](OC(C)=O)[C@H]12)C3(C)C (stereo partly drawn),1.21 µM (active),,
Cc1cc2c(F)c(Oc3ncnn4cc(OCC(C)OC(=O)C(C)N)c(C)c34)ccc2[nH]1 (stereo not drawn),9.34 µM (active),,
CC(=O)O[C@@]12CO[C@@H]1C[C@H](O)[C@@]1(C)C(=O)[C@H](O)C3=C(C)[C@@H](OC(=O)[C@H](O)[C@@H](NC(=O)OC(C)(C)C)c4ccccc4)C[C@@](O)([C@@H](OC(=O)c4ccccc4)C12)C3(C)C (stereo partly drawn),0.004 µM (active),,
C=C1C(=O)OC2/C=C(\COC(C)=O)CC/C=C(\C=O)CC(OC(=O)CC(C)C)C12 (stereo not drawn),2.24 µM (active),,
C=C1C(=O)O[C@@H]2C[C@H](C)[C@@H]3CC(=O)[C@H](O)[C@@]3(C)C[C@H]12,20.5 µM (active),,
CC(=O)O[C@H]1CC(C)(C)CC2[C@]13CO[C@@]21CCC2[C@@]4(C)CC[C@H](O[C@@H]5OC[C@H](O[C@@H]6O[C@H](CO)[C@@H](O)[C@H](O)[C@H]6O[C@@H]6OC[C@@H](O[C@@H]7O[C@H](CO)[C@@H](O)[C@H](O)[C@H]7O)[C@H](O)[C@H]6O)[C@H](O)[C@H]5O[C@@H]5O[C@H](CO)[C@@H](O)[C@H](O)[C@H]5O)[C@@](C)(CO)C4CC[C@@]2(C)[C@]1(C)C[C@H]3O (stereo partly drawn),1.09 µM (active),,
COc1cc(/C=C/C(=O)NCCn2c(C(F)(F)F)cc3ccccc32)cc(OC)c1OC,,-80.6%,
C=C1C(=O)OC2/C=C(\CO)CC/C=C(\C=O)C(O)C(OC(=O)C(C)CC)C12 (stereo not drawn),5.67 µM (active),,
COC(=O)C1=COC(O[C@@H]2O[C@H](CO[C@@H]3O[C@H](COC(=O)/C=C\c4ccc(O)cc4)[C@@H](O)[C@H](O)[C@H]3O)[C@@H](O)[C@H](O)[C@H]2O)C2C(CO)=CCC12 (stereo partly drawn),,-12% [at 17.3 µM],
CC1(C)CCCC2(C)C1C(OC(=O)/C=C/C=C/C=O)C=C1COC(=O)C12O (stereo not drawn),7.09 µM (active),,
CC(=O)OC1[C@H]2[C@@H](C[C@@H](C)[C@@H]3C=CC(=O)[C@@]13C)OC(=O)[C@@H]2C (stereo partly drawn),10.3 µM (active),,

SMILES,Potency,"activity change, negative = viability loss",outcome
COc1ccc(C(=O)O[C@H]2C=COC=C3C=C4C(=O)N(C)C(=S)C(=O)N4[C@@H]32)cc1Oc1cc(C=O)ccc1O,6.32 µM (active),,
C/C(=C/CO)CCC1C(C)CCC2C(C)(C)CCCC12C (stereo not drawn),,-6.61%,
C/C=C(\C)C(=O)O[C@H]1C=CC(=O)O[C@H]1/C=C/[C@@H](O)[C@H](C)O,16.3 µM (active),,
CC(C)C[C@@H](N)C(=O)N[C@H]1C(=O)N[C@@H](CC(N)=O)C(=O)N[C@H]2C(=O)N[C@H]3C(=O)N[C@H](C(=O)N[C@H](C(=O)O)c4cc(O)cc(O)c4-c4cc3ccc4O)[C@H](O)c3ccc(c(Cl)c3)Oc3cc2cc(c3O[C@@H]2O[C@H](CO)[C@@H](O)[C@H](O)[C@H]2O[C@H]2C[C@](C)(N)[C@H](O)[C@H](C)O2)Oc2ccc(cc2Cl)[C@H]1O,,-4.76% [at 17.3 µM],
C=C[C@@]1(C)C=C2C(=O)C(O)=C3[C@](C)(C(=O)O)CC[C@@H]4C[C@]34[C@]2(O)C(=O)C1,10.1 µM (active),,
Cn1ncc2cc(-c3cnc(N)c(Cl)c3N3CCC4(CCNC4=O)CC3)ccc21,2.05 µM (active) and 3.72 µM (active),,
O=C(NO)c1ccc(CC(=O)N(CCO)c2ccccc2)cc1,16.3 µM (active),,
Nc1c(S(=O)(=O)c2ccccc2)c2nc3ccccc3nc2n1-c1ccc(F)cc1,,4.8%,
C[C@@H]1O[C@@H](O[C@H]2[C@H](OC(=O)[C@]34CCC(C)(C)C[C@H]3C3=CCC5[C@@]6(C)C[C@H](O)[C@H](O[C@@H]7O[C@H](CO)[C@@H](O)[C@H](O)[C@H]7O)[C@](CO)(C(=O)O)C6CC[C@@]5(C)[C@]3(C)C[C@H]4O)OC[C@H](O)[C@@H]2O)[C@H](O)[C@H](O)[C@H]1O[C@@H]1OC[C@@H](O)[C@H](O[C@@H]2OC[C@](O)(CO)[C@H]2O)[C@H]1O (stereo partly drawn),0.772 µM (active),,
C=C1C(=O)O[C@@H]2[C@H]1CC[C@H](C)[C@]1(CCC(=O)O1)C2(C)O (stereo partly drawn),20.5 µM (active),,
O=S(=O)(NCc1ccccn1)c1ccc(Br)c2ccccc12,,-24.5%,
CC(=O)O[C@H]1CC(C)(C)CC2[C@]13CO[C@@]21CCC2[C@@]4(C)CC[C@H](O[C@@H]5OC[C@H](O[C@@H]6O[C@H](CO)[C@@H](O)[C@H](O)[C@H]6O[C@@H]6OC[C@@H](O)[C@H](O)[C@H]6O)[C@H](O)[C@H]5O[C@@H]5O[C@H](CO)[C@@H](O)[C@H](O)[C@H]5O)[C@@](C)(CO)C4CC[C@@]2(C)[C@]1(C)C[C@H]3O (stereo partly drawn),2.45 µM (active),,
CC1CCCC[C@H]2C(=O)C=C[C@H](O)[C@@H]2CC(=O)O1 (stereo partly drawn),3.25 µM (active),,
C=C(C)C(=O)O[C@H]1[C@H]2C(=C)C(=O)O[C@@H]2C[C@@H](C)[C@@H]2O[C@@H]2C(=O)[C@](C)(O)[C@@H]1OC(=O)C(=C)C,1.78 µM (active),,
C=C(C(=O)O[C@H]1C/C(C)=C/CC/C(CO)=C/[C@H]2OC(=O)C(=C)[C@H]12)C(O)CO (stereo partly drawn),7.13 µM (active),,
Cn1sc(=O)n(Cc2ccccc2)c1=O,7.28 µM (active) and 18.4 µM (active),,
CC1CC(=O)C2=C(C1)C1OC1C1(O)C2C(=O)c2cccc(O)c2C1O (stereo not drawn),,-94%,
Cc1cc2c(cc1N1C(=O)c3cccc4c(CCCO)ccc(c34)C1=O)n(C)c(=O)n2C,0.858 µM (active),,
COC(=O)CC[C@@H](C)C1CCC2C3CCC4C[C@H](OC(C)=O)CCC4(C)C3C[C@H](O)C21C (stereo partly drawn),,,inactive
